Assay results reported in PubChem BioAssay (EPA / NIEHS).
Calls of active or inactive are those of the source. How the source made its calls: active means hit-call score of the fitted dose curve at least 0.9, where 1 is the maximum; inactive means score below 0.9.

Key:
[1] = read-out: Urokinase-type plasminogen activator receptor (uPAR), PLAUR (gene 5329); experiment: BSK_BE3C_uPAR: BioMAP Diversity Plus: BE3C Assay for Urokinase-type plasminogen activator receptor (uPAR) Biomarker Activity (AID 2283039); details: primary human bronchial epithelial cells; actives raise or lower the signal
In short: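 Human bronchial epithelial primary cells; chemical exposure 24 h; uPAR by ELISA; bidirectional fit vs DMSO control.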

[2] = read-out: Interleukin-6 (IL6), IL6 (gene 3569); experiment: BSK_CASM3C_IL6: BioMAP Diversity Plus: CASM3C Assay for Interleukin-6 (IL6) Biomarker Activity for (AID 2283040); details: primary human coronary artery smooth muscle cells; actives raise or lower the signal
[3] = read-out: Tissue plasminogen activator (tPA), PLAT (gene 5327); experiment: BSK_BE3C_tPA: BioMAP Diversity Plus: BE3C Assay for Tissue plasminogen activator (tPA) Biomarker Activity (AID 2283041); details: primary human bronchial epithelial cells; actives raise or lower the signal
In short: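 Primary human lung bronchial epithelial cultures receive test chemical; after 24 h, tPA is quantified by ELISA, and gain or loss of signal is fitted bidirectionally relative to DMSO baseline.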

[4] = read-out: Interleukin-8 (IL8), CXCL8 (gene 3576); experiment: BSK_CASM3C_IL8: BioMAP Diversity Plus: CASM3C Assay for Interleukin-8 (IL8) Biomarker Activity (AID 2283042); details: primary human coronary artery smooth muscle cells; actives raise or lower the signal;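 further: IL-8 protein level quantified by ELISA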
[5] = read-out: Human Leukocyte Antigen - DR isotype (HLADR), HLA-DRA (gene 3122); experiment: BSK_CASM3C_HLADR: BioMAP Diversity Plus: CASM3C Assay for Human Leukocyte Antigen - DR isotype (HLADR) Biomarker Activity (AID 2283043); details: primary human coronary artery smooth muscle cells; actives raise or lower the signal;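 further: cell-surface HLA-DR protein level quantified by ELISA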
[6] = read-out: Macrophage colony-stimulating factor (MCSF), CSF1 (gene 1435); experiment: BSK_CASM3C_MCSF: BioMAP Diversity Plus: CASM3C Assay for Macrophage colony-stimulating factor (MCSF) Biomarker Activity (AID 2283044); details: primary human coronary artery smooth muscle cells; actives raise or lower the signal;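 further: M-CSF protein amount quantified by ELISA after 24 h exposure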
[7] = read-out: Low-density lipoprotein receptor (LDLR), LDLR (gene 3949); experiment: BSK_CASM3C_LDLR: BioMAP Diversity Plus: CASM3C Assay for Low-density lipoprotein receptor (LDLR) Biomarker Activity (AID 2283045); details: primary human coronary artery smooth muscle cells; actives raise or lower the signal;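 further: LDLR protein level on the cell surface quantified by ELISA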
[8] = read-out: Monocyte Chemoattractant Protein-1 (MCP1), CCL2 (gene 6347); experiment: BSK_CASM3C_MCP1: BioMAP Diversity Plus: CASM3C Assay for Monocyte Chemoattractant Protein-1 (MCP1) Biomarker Activity (AID 2283046); details: primary human coronary artery smooth muscle cells; actives raise or lower the signal;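 further: MCP-1 level quantified by ELISA 24 h after dosing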
[9] = BSK_CASM3C_Proliferation: Cell Proliferation Assessment in the BioMAP Diversity Plus: CASM3C Assay (AID 2283047); details: primary human coronary artery smooth muscle cells;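 further: sulforhodamine B total protein stain as relative cell number at 560 nm; sub-confluent cells exposed 48 h before staining; fitted both ways against DMSO so gain or loss of cell number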
[10] = read-out: Monokine induced gamma interferon (MIG), CXCL9 (gene 4283); experiment: BSK_CASM3C_MIG: BioMAP Diversity Plus: CASM3C Assay for Monokine induced gamma interferon (MIG) Biomarker Activity (AID 2283048); details: primary human coronary artery smooth muscle cells; actives raise or lower the signal;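 further: MIG protein level measured by ELISA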

Measured: AC50

CCCCc1ccccc1
inactive: all assays above

CSC(C)(C)C=NO
inactive: all assays above

N#Cc1cc([N+](=O)[O-])ccc1N
inactive: all assays above

CCOC(=O)c1ccccc1C(=O)OCC
inactive: all assays above

ClC1=C(Cl)C2(Cl)C3C(Cl)C(Cl)CC3C1(Cl)C2(Cl)Cl (stereo unspecified)
active: [5] 20 µM | [9] 31.1 µM
inactive: all other assays above

ClC(Cl)c1ccccc1
inactive: all assays above

O=c1ssc(Cl)c1Cl
inactive: [4] | [7]
active: [1] 12.2 µM | [2] 4.33 µM | [3] 7.68 µM | [5] 3.54 µM | [6] 5.46 µM | [8] 5.7 µM | [9] 1.69 µM | [10] 24.4 µM

CCCCOCCOP(=O)(OCCOCCCC)OCCOCCCC
active: [2] 8.79 µM
inactive: all other assays above

ClC(Cl)=C(c1ccc(Cl)cc1)c1ccccc1Cl
active: [1] 8.34 µM | [5] 26.1 µM | [6] 16.7 µM | [7] 23.5 µM | [8] 20 µM | [9] 30 µM
inactive: [2] | [3] | [4] | [10]

CCOP(=S)(Oc1ccc([N+](=O)[O-])cc1)c1ccccc1 (stereo unspecified)
active: [3] 2.17 µM | [5] 14.2 µM | [7] 20 µM | [9] 20 µM
inactive: all other assays above

c1ccc2c(c1)Nc1ccccc1S2
inactive: all assays above

COCCOCCO
inactive: all assays above

FC(F)(F)C(F)(C(F)(F)F)C(F)(F)C(F)(F)CC1CO1 (stereo unspecified)
inactive: all assays above

CC(O)C(F)(F)C(F)(F)F (stereo unspecified)
inactive: all assays above

ClC(Cl)(Cl)c1ccccc1
inactive: all assays above

CC(C)Nc1ccc(Nc2ccccc2)cc1
active: [2] 33.4 µM | [4] 34.1 µM | [5] 20 µM | [6] 20 µM | [7] 31.8 µM | [8] 32.9 µM | [9] 20 µM | [10] 28.2 µM
inactive: [1] | [3]

CC(Cl)CN(C)C (stereo unspecified)
inactive: all assays above

CC(Cl)(Cl)C(=O)O
inactive: all assays above

CCN(CC)c1ccccc1
inactive: all assays above

OCC1CO1 (stereo unspecified)
inactive: all assays above

COC(=O)C(F)(F)C(F)(F)OC(F)(C(F)(F)F)C(F)(F)OC(F)=C(F)F (stereo unspecified)
inactive: all assays above

O=[N+]([O-])c1ccc(Cl)c(Cl)c1
not listed: [1]
inactive: all other assays above

CC(C)(C)c1ccccc1OP(=O)(Oc1ccccc1)Oc1ccccc1
active: [7] 4.61 µM | [9] 20 µM
inactive: all other assays above

Cc1c([N+](=O)[O-])cc2c(c1[N+](=O)[O-])C(C)(C)CC2(C)C
active: [1] 16.1 µM | [3] 10.6 µM | [5] 1.74 µM | [6] 0.378 µM | [7] 5.44 µM
inactive: all other assays above

O=S(=O)(F)C(F)(F)C(F)(F)C(F)(F)C(F)(F)C(F)(F)C(F)(F)C(F)(F)C(F)(F)F
inactive: all assays above

Nc1ccc(Cl)cc1
inactive: all assays above

O=P(OCC(Br)CBr)(OCC(Br)CBr)OCC(Br)CBr (stereo unspecified)
active: [9] 3.51 µM
not listed: [7]
inactive: all other assays above

CCCN(CCC)c1c([N+](=O)[O-])cc(C(C)C)cc1[N+](=O)[O-]
active: [7] 20 µM | [9] 31.7 µM
not listed: [5]
inactive: all other assays above

Cc1ccc([N+](=O)[O-])cc1C
inactive: all assays above

CCCCCCCc1ccc(O)cc1
active: [1] 39.3 µM | [3] 32.2 µM | [4] 23 µM | [5] 35.3 µM | [6] 35.5 µM | [7] 31.2 µM | [9] 37 µM | [10] 35.3 µM
inactive: [2] | [8]

COP(N)(=S)OC
inactive: all assays above

O=[N+]([O-])c1ccccc1
inactive: all assays above

CCCCN(CCCC)N=O
inactive: all assays above

Cc1ccc(O)cc1C
active: [8] 0.658 µM
inactive: all other assays above

CCOP(=S)(S)OCC
inactive: all assays above

O=P(Oc1ccccc1)(Oc1ccccc1)Oc1ccccc1
active: [7] 29.5 µM | [9] 26 µM
inactive: all other assays above

Cc1ccc2c(c1N)C(=O)c1ccccc1C2=O
not listed: [6]
inactive: all other assays above

O=C(O)C(Cl)Cl
inactive: all assays above

O=S1(=O)OCC2C(CO1)C1(Cl)C(Cl)=C(Cl)C2(Cl)C1(Cl)Cl (stereo unspecified)
active: [5] 32.7 µM | [6] 7.85 µM | [9] 20 µM
inactive: all other assays above

CCNc1nc(Cl)nc(NC(C)(C)C)n1
active: [9] 4.52 µM
inactive: all other assays above

CC(C)(C)c1ccc(O)cc1
inactive: all assays above
